# Compound activity: PubChem, several laboratories
# BoNT-F LC inh = BoNT/F light chain protease inhibitors, primary screen, biochemical, flow cytometry, MLPCN library; hit rate 0.22% among 360,000; Multiplex microsphere protease cleavage assay; Botulinum neurotoxin type F light chain protease (Clostridium botulinum); inhibition, % at 10 µM; in the data active = inhibition above about 35%, passing the limit was not always enough; inconclusive = no clear call, values can overlap the other calls; also: plate controls were buffer without enzyme for full effect and enzyme alone for no effect
# MazF activator = activators of E. coli MazEF toxin-antitoxin RNase, primary screen, biochemical, fluorescence, uHTS | Endoribonuclease toxin MazF (Escherichia coli (strain K12)), P0AE70 | FAM/BHQ RNA-DNA oligo cleavage fluorescence, 5 h | activation, % at 20 µM | hit rate 0.32% among 350,000 | AID 504720, 2011; in the data active = activation above about 50%
# Target sequence (P0AE70 whole entry, looked up): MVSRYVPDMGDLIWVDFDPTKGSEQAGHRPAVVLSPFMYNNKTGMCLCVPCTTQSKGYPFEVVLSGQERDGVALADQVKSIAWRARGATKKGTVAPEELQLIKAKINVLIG
# Anthrax LF prot = Bacillus anthracis LF protease inhibitors, primary screen, biochemical, multiplex microsphere, MLPCN library | Lethal factor (Bacillus anthracis), P15917 | inhibition, % at 10 µM | multiplex microsphere protease cleavage assay | hit rate 0.12% among 360,000 | AID 588501, 2011; also: plate controls were buffer without enzyme for full effect and enzyme alone for no effect
# BoNT-A LC inh2 = BoNT/A light chain protease inhibitors, primary screen, biochemical, flow cytometry, MLPCN library; hit rate 0.17% among 360,000; AID 588499, 2011; inhibition, % at 10 µM; multiplex microsphere protease substrate cleavage; also: plate controls were buffer without enzyme for full effect and enzyme alone for no effect
# Autofluor counter = flagged as autofluorescent in microsphere protease counterscreen; compound autofluorescence counterscreen, microsphere flow cytometry; active compounds read high; hit rate 3.1% among 360,000; fluorescence intensity (no concentration beside the values); in the data active = fluorescence intensity above about 16000; inconclusive = no clear call, values can overlap the other calls
# An asterisk follows results filed as active; u = inconclusive; x = no result given; + = active, no number. In the library only some 3.6% were active in any assay of this set; here they are far more common. Rule as the data show it, unless noted: active = inhibition above about 30%; inconclusive = no clear call, values can overlap the other calls; inactive = below that.
SMILES,BoNT-F LC inh,MazF activator,Anthrax LF prot,BoNT-A LC inh2,Autofluor counter
CCn1cc(C(=O)OCC(=O)Nc2c(C)n(C)n(-c3ccccc3)c2=O)c(=O)c2ccc(C)nc21,2,3,-1,0,23317*
CN(C(=O)c1cccc(NC(=O)Cc2ccc(NC(=O)C3CCCN(C(=O)C4CC4)C3)cc2)c1)C1CCCCC1 (stereo not given),4,2,1,0,3693
CCC(CC)C(=O)Nc1cccc(C(=O)NCCc2ccc(S(N)(=O)=O)cc2)c1,0,-5,1,-1,23028*
CCc1ccc(OCCCC(=O)NCc2ccco2)cc1,-4,0,-1,-1,2628
Oc1[nH]c2ccccc2c1N=Nc1ccccc1F,0,+,1,0,2465
C/C(=N\O)c1cc(Cl)cc(Cl)c1O,u,-8,34*,2,4650
CCOC(=O)C1CCN(C(=O)c2cccnc2Cl)CC1,-1,8,-2,0,20039*
O=C(NC(NCc1ccccn1)(C(F)(F)F)C(F)(F)F)c1ccco1,0,3,2,0,22419*
CCCOC(=O)C1=C(C)NC2=C(C(=O)C(C(=O)OC)C(C)C2)C1c1ccc(N(CC)CC)cc1 (stereo not given),-5,0,14,1,8869
COc1ccc(C2OC(=O)CC2C(=O)NC2CCCC(C)C2C)cc1OC (stereo not given),6,1,6,0,9223
Fc1ccc(-c2nnc(CSc3nnc(-c4cccs4)o3)o2)cc1,-5,4,-6,0,2606
COc1ccc(C2c3cc(OC)c(OC)cc3CC3C(=O)OCC32)cc1OC (stereo not given),-5,11,-7,0,4193
O=C1c2ccccc2C(=O)N1CCC(=O)N1CCCc2ccccc21,2,-2,-4,0,2799
COc1ccc(Cl)cc1N(CC(=O)N1CCCCCC1)S(C)(=O)=O,-15,4,1,-4,3945
CCN(CCCNC(=O)Cn1ncc2c([nH]c3ccc(C)cc32)c1=O)Cc1ccccc1,4,1,0,0,5435
CCOn1c(=O)c(-c2cc3ccccc3o2)[n+]([O-])c2ccccc21,19,741*,11,14,4225
CC(C(=O)Nc1sc2c(c1C(=O)NCc1ccco1)CCCC2)N1C(=O)c2ccccc2C1=O (stereo not given),-9,-14,-2,-1,3525
CN(Cc1nc2ccccc2c(=O)[nH]1)C(=O)c1ccc(S(=O)(=O)N(C)C)cc1,1,16,1,1,20390*
COc1ccc2c(C(=O)CN3CCN(c4ccccc4)CC3)c[nH]c2c1,-1,30,-2,u,24933*
COc1ccccc1-c1ccc(SCc2cccc(F)c2)nn1,-4,-4,-9,0,4559
COc1cccc(-c2cc(C(=O)N3CCc4ccccc4C3)[nH]n2)c1,-5,93*,-3,1,5328
COc1cccc(CC(=O)OC(C)C(=O)Nc2ccc(N3CCOCC3)cc2)c1 (stereo not given),-9,-6,-1,-4,u
COc1ccccc1-c1nnc(SCC(=O)Nc2ccc(S(N)(=O)=O)cc2)n1C,-6,-2,-4,-3,21773*
O=S(=O)(/C=C/c1ccccc1)Oc1ccccc1,-4,-4,0,-3,21677*
COc1ccc(S(=O)(=O)N(C)CC(=O)N2CCC(C(N)=O)CC2)cc1Cl,-5,-36,0,u,21013*
SMILES,BoNT-F LC inh,MazF activator,Anthrax LF prot,BoNT-A LC inh2,Autofluor counter
Cc1nc(CN2C(=O)C3(CCC3)ON=C2c2cccc(Cl)c2)cs1,-2,x,-2,0,4999
Cc1cccc(OCc2nnc(SCC(=O)N3CCc4ccccc43)n2C)c1,-1,4,-2,-3,24057*
Cc1ccc2nsnc2c1NC(=O)c1ccc([N+](=O)[O-])o1,2,11,10,2,3053
Cc1ccccc1NC(=O)c1cccc(N2C(=O)C3CCC(C)CC3C2=O)c1 (stereo not given),8,2,-13,3,3209
CCOC(=O)c1sc(NC(=O)CSc2ncn(-c3ccccc3)n2)nc1C,4,-7,3,1,4318
CCCCN(CC)C(=O)CSc1nc2n[nH]c(C)c2c(=N)n1-c1cccc(C)c1,-2,9,0,0,2035
O=C(CSc1ccccn1)N1CCN(c2ccccc2)CC1,-2,3,-2,-3,16913*
CCc1ccc(N2C(=O)c3sc4nnc(C)c(=O)n4c3C2=O)cc1,7,3,-1,3,20580*
Cc1ccc(C(=O)OCC(=O)N(C)c2ccccc2)c(C)c1,7,-1,7,-1,3693
COc1cccc(-c2nc(-c3cccc(C)c3)nc3cc(Cl)ccc23)c1,9,x,-1,1,6041
CCc1c(C)nc(N2CCN(c3ccc(OC)cc3)CC2)[nH]c1=O,-16,2,-3,0,3086
Cc1ccc(NC(=O)CCC(=O)OCC(F)(F)C(F)F)cc1,2,-6,-2,u,21194*
CC(/C=N/NC(=O)c1ccncc1)=C\c1ccc(C(C)C)cc1,1,-5,0,3,22320*
CCCCc1nc2ccccc2c(=O)n1-c1ccc(Cl)cc1[N+](=O)[O-],-1,2,0,u,22486*
O=C(O)c1ccn(CSc2cc(Cl)ccc2Cl)n1,4,6,-4,-1,6833
CC(=O)c1ccc(OCC(=O)Nc2ccc3c(c2)OCO3)cc1,-1,-2,-9,-1,4370
C#CCn1c2ccccc2c2nc3ccccc3nc21,u,-8,-7,-7,3862
Cc1c(Cl)cccc1NC(=O)CCC(=O)NNC(=O)c1ccco1,-2,-3,0,-1,16503*
Cc1nc(N2CCC(C(N)=O)CC2)c2nnn(Cc3ccccc3)c2n1,-2,0,4,-2,21409*
C/C(=N\O)c1ccc(Cl)cc1Cl,-8,-3,-4,0,4459
COc1ccc(-c2ccc(-c3nnc(Cc4ccc(OC)c(OC)c4)o3)cc2)cc1,4,-14,-5,1,22185*
Cc1ccc(N=C2SC(C(=O)NCCc3ccccc3)CC(=O)N2C)cc1C (stereo not given),-2,4,0,0,4145
C/C(=N/NC(=O)COc1cc(C)ccc1C(C)C)C(=O)O,-2,1,-1,0,2686
CC1(Cc2ccccc2OC(F)(F)F)C(=O)Nc2ccc(-c3ccsc3)cc21 (stereo not given),-3,x,-2,0,4241
